Test results reported in the OligoGym collection.

What follows are sequences tested against MCM6 (assay: pooled miR-30 sensor sort-seq; sequence = guide strand). Settings: shRNA.
Note: reference of the scale not given here.

| Sequence | sensor-assay potency score (higher = more potent) |
| --- | --- |
| TACAACACACACCATTATCAGC | -1.14 |
| TTGATTTATGTCTTCATTGTAG | -0.457 |
| TTGATCTAGATTGACATCAGGT | 0.643 |
| ATATCTTCTGATATCATCGAGG | -0.536 |
| TATCTCTGATTCGATTTCCTTC | -0.514 |
| ATGAATAGCAACTTGATCCCGC | 0.187 |
| TAGATTTTTATCTTGACTCATC | -0.898 |
| TAAAGTCACACTTGTCACCAGC | -0.442 |
| TTTGGTTCCAACTTCACTGGGA | 1.01 |
| TAGAACATGATCATAGTGTGTG | 0.881 |
| TTACACATGAAAACAAAGGTAT | -0.0386 |

What follows are sequences tested against MED17 in the same assay as above. Settings: shRNA.

| Sequence | sensor-assay potency score (higher = more potent) |
| --- | --- |
| TTTTATTCCACTGAACTTCTTT | 0.579 |
| TACACTAGGTGTCTCAACTGGT | 0.232 |
| TTTATGAAACTCTCTAATCAGT | -0.898 |
| TCTATGTACAACTCGAATCTGC | -0.242 |
| TTATCTTGTAAAACATCACTTT | -0.0835 |
| TATTATTTTACATCTTGTCATA | -1.34 |
| TATCTTTTTATCCAGATCGAGA | -1.18 |
| TTCTGTAGCTCAGATCTCCGAG | 0.121 |
| TTTACATAAGAGAACATTCTGT | -0.192 |
| TATTACTGCACAGTCATCTTAC | -0.307 |
| TTGCTGAACTGCATGTACCTGG | 0.418 |
| TTCAGGTATCTTTTTATCCAGA | -0.5 |

These sequences were tested against MED28 in the same assay as above. Settings: shRNA.

| Sequence | sensor-assay potency score (higher = more potent) |
| --- | --- |
| TAAGAAAAAACATTCTGTCTGT | 0.366 |
| TTCGAATTTCTTCCTGATCGGT | -0.329 |
| TAACTTGCTCTGGTTTCTGGAC | -0.587 |
| TTAGTTCTGACACATCCTCTTT | -0.943 |
| TCGTCCACCAAAGTACTGCTGG | -0.123 |
| TCGAATTTCTTCCTGATCGGTG | -0.612 |
| TAGTTCTGACACATCCTCTTTG | -0.787 |
| TTTGTAAGAAAAAACATTCTGT | 0.226 |
| TAAAATGAACTCATTATCTGGC | 0.719 |
| TGTCTGTCTTGCAATATCCAGA | -0.689 |
| TTCCGCTGTAATTCATTCCTTA | 0.0365 |

These sequences were tested against MED31 in the same assay as above. Settings: shRNA.

| Sequence | sensor-assay potency score (higher = more potent) |
| --- | --- |
| TATTGGAGCAGCTCTAACATGT | -0.528 |
| TAAATTTCGCACACTGAGCATT | -1.04 |
| TTGCACAAATTCCAACTCCAAC | -1.8 |
| TTGCTGTTGCTGCTCTGCCAAG | -1.72 |
| TTTTTTGTCTTCACTGTACAAA | -0.668 |
| TTGTCTTTGAAGTAACCTCTTT | -0.371 |
